The source of these data is PubChem BioAssay (NCI).

The panel holds about 83,000 compounds, 20% with a hit somewhere; the sample as a whole holds those more often.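 Growth was measured after 48 h exposure to one concentration of compound in 96-well plates. Values under 10 count as active.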 Unmarked numbers belong to inactive results. Activity calls are given as the source filed them.

For this test, the system named is EKVX NSCLC. Description: NCI-60 one-dose screen, 48 h (100 = growth as untreated, 0 = no growth, -100 = all killed). As to conditions: 10 µM unless noted. As for the experimental part:
Growth inhibition of the EKVX human Non-Small Cell Lung tumor cell line is measured as a screen for anti-cancer activity. Cells are grown in 96 well plates and exposed to the test compound for 48 hours. Compounds are tested at a single concentration, which is 10^-5 M for most compounds. The reported endpoint is percent growth (GI% or GIPRCNT), where numbers from 0 - 100% represent growth inhibition, and numbers from -100% - 0 represent cell death. For example, a value of 40 represents 60% growth inhibition. A value of 0 means no net growth occurred over the course of the experiment. A value of -40 indicates 40% of cells at the beginning of the experiment died by the end of the experiment. A value of -100 means all cells are dead at the end of the experiment.
NCI-60 Human Tumor Cell Lines Screen was performed using the standard one-dose NCI protocol, which is described in more detail at https://dtp.cancer.gov/discovery_development/nci-60/default.htm.
Compounds with GIPRCNT values below 10 were considered active. Activity score was based on GIPRCNT using the following formula: […]
Score is 0 for GIPRCNT values of 100 or above, 50 for GIPRCNT values of 0, and 100 for GIPRCNT values of -100.
As for `N#CC1=C(N)Oc2cc(N)ccc2C1c1ccc(F)cc1` (stereo not given), the growth is 97.1%.
Next, `OC[C@@H](O)[C@@H](O)CO`: 107%; `CC1SC(c2cccc(Oc3ccccc3)c2)N(CCc2cccs2)C1=O` (stereo not given): -24.1% (active).
Next, `COc1cc(/C=C2\C(=O)Nc3ccccc32)cc(OC)c1O`: 110%; `COc1ccc(-c2nc3sc(C)cn3c2/C=C/C(=O)c2cc(OC)c(OC)c(OC)c2)cc1`: 34%.
On to `C=C[C@H]1C[C@@H]2C[C@@H]3[C@H]4C/C=C\C(=O)NCCCC5NC(=O)C(=C(O)/C=C/[C@@H]4CC(=O)[C@H]3[C@@H]2[C@H]1C)C5=O` (stereo not given in full), for which the growth is 61.6%.
Consider `Cc1ccccc1-c1cc(-c2ccc(Br)s2)[nH]c(=O)c1C#N`, for which the growth was 85.6%.
Turning to `Cc1ccc(S(=O)(=O)c2ccc3[nH]c(=O)[nH]c(=O)c3c2)cc1`, the growth is 122%.
Take `Cc1nc(NC(=O)COc2cccc(/C=C3\COc4ccccc4C3=O)c2)sc1C`: the growth is -23.3% (active).
For `COc1cccc(OC(=O)c2ccccc2)c1OC(=O)c1ccccc1`, the growth was 95.4%.
Regarding `COc1cc2cc(Oc3ccc(NC(=O)Nc4ccc(Cl)c(C(F)(F)F)c4)cc3)c(C)nc2cc1OCCN1CCCCC1`, the growth was 15.8%.
Take `CN(C)c1ccc(/C=C(\C#N)c2cc3ccccc3n2C)cc1`: the growth was 41.6%.
For the compound `CN(C)C(=S)SCN1C(=O)c2ccc([N+](=O)[O-])cc2S1(=O)=O`, the growth is 93.7%.
Regarding `N#Cc1c(-c2cccc(F)c2)cc(-c2ccc(Br)s2)[nH]c1=O`, the growth is 89.3%.
Next, `CSC1=CC(=O)c2ccccc2C1=O`: 89.6%; `CCCCOC(=O)C1OC(Oc2ccc3c(C)cc(=O)oc3c2)[C@@H](OC(C)=O)C(OC(C)=O)C1OC(C)=O` (stereo not given in full): 89.5%; `CC(=O)OC[C@]1(C)C=C2C(=O)[C@](C)(O)C3(CC3)C(C)=C2[C@H]1OC(C)=O`: 114%.
As for `COC(=O)c1c2c(c(C)[n+]([O-])c1C)C(=O)C=C(NCc1ccc(Cl)cc1)C2=O`, the growth is -50% (active).
On to `COc1ccc(-c2csc3c2-n2cccc2C3=O)cc1O`, for which the growth was 56%.
The result for `Oc1ccc2ccccc2c1C1NN=C(c2ccccc2)S1` (stereo not given) reads 27.4%; that for `c1ccc(-c2n(Cc3ccc4ccccc4n3)c3ccccc3[n+]2Cc2ccc3ccccc3n2)cc1`, 13.5%; that for `CC1(C)CC(=O)C2=C(C1)Nc1cc3c(cc1C2c1ccc(F)cc1)OCO3` (stereo not given), 92.3%.
The result for `Clc1ccc(C2=Nc3cccc4cccc(c34)N2)cc1Cl` reads 91.1%.
Take `COc1ccc2c(c1)c(=O)oc1c(C)c(OCC(C)=O)ccc12`: the growth is 4.14% (active).
For `NS(=O)(=O)c1ccc(C(=O)N/N=C(\CS(=O)(=O)c2ccccc2)c2cc3cc(Br)ccc3o2)cc1`, the growth was 103%.
Regarding `CCN(CC)c1ccc(/C=C(\C#N)c2cc3ccccc3[nH]2)cc1`, the growth was 71.5%.
Consider `Cc1ccccc1-n1nnc(C(=O)Nc2ccc(-c3ccccc3)cn2)c1C`, for which the growth was 34.8% [50 µM].
For `Cn1c(=O)c2c(-c3ccccc3F)n(-c3ccc4c(c3)OCO4)cc2n(C)c1=O`, the growth was 87.6%.
For the compound `COc1ccc(-c2c(-c3cc4c(c(OC)c3OC)OCO4)noc2N)cc1`, the growth is 40.5%.
The result for `CCCCCCCC/C=C\CCCCCCCCOc1cccc(CC(=O)NCC[N+]2(C)CCCC2)c1` reads 89.4%.
As for `COC(=O)CCC(=O)c1ccccc1`, the growth is 89.7%.
On to `COc1cc2oc(-c3ccc(O)cc3)cc(=O)c2c(O)c1I`, for which the growth is 87.8%.
The result for `O=[N+]([O-])c1cc2c(cc1Br)-c1ccccc1C2` reads 77.6%.
Turning to `CN1CCN(C)c2cncc(Br)c2C1=O`, the growth was -82.7% (active).
Consider `Cc1ccc(N(CSc2ccc(Cl)cc2)CSc2ccc(Cl)cc2)cc1`, for which the growth is 17.4%.
With `CC1SC(c2ccc(Cl)cc2)N(CCc2cccs2)C1=O` (stereo not given), the growth is -12.5% (active).
Next, `Brc1ccc(Br)nn1`: -95.4% (active); `N#Cc1c(O)c2c(c(O)c1C#N)C(=O)c1ccccc1C2=O`: 87.3%; `O=C1C(N2CCOCC2)=Cc2cccc3cccc1c23`: 60.9%.
For `O=C1/C(=C/c2ccc(Cl)cc2)N=C(c2ccccc2)N1CCc1cccs1`, the growth was 72.1%.
